Reference: the supplement of paper PMC6555819

Key:
Assay in all cases: PBM binding z-score (relative to random genomic background probes); higher = stronger binding; sequences stand for … in GC…GCGATTGACAGCGTAGAATGAAGG
[1] = test system: FXR:RXRa (NR concentration 270 nM, RXRa partner concentration 90 nM)
Method in brief: (§1)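 Binding z-scores were set against random background probes. The data came from custom Agilent 4×180K protein-binding microarrays carrying double-stranded probes with 34-nt variable regions, incubated 1 h with ligand-free nuclear receptor dimers. Partner-specific antibodies detected binding, and scanned fluorescence was regression-normalized.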

[2] = test system: LXRa:RXRa (NR concentration 270 nM, RXRa partner concentration 90 nM)
Method in brief: as §1

[3] = test system: LXRa homodimer (NR concentration 270 nM)
Method in brief: as §1

[4] = test system: LXRb:RXRa (NR concentration 270 nM, RXRa partner concentration 90 nM)
Method in brief: as §1

[5] = test system: LXRb homodimer (NR concentration 270 nM)
Method in brief: as §1

[6] = test system: PPARa:RXRa (NR concentration 270 nM, RXRa partner concentration 90 nM)
Method in brief: as §1

[7] = test system: PPARg:RXRa (NR concentration 180 nM, RXRa partner concentration 90 nM)
Method in brief: as §1

[8] = test system: PPARg:RXRa 270nM:90nM, anti-RXR (NR concentration 270 nM, RXRa partner concentration 90 nM)
Method in brief: as §1

[9] = test system: PPARg:RXRa 30nM:10nM, anti-RXR (NR concentration 30 nM, RXRa partner concentration 10 nM)
Method in brief: as §1

[10] = test system: PPARg:RXRa 90nM:30nM, anti-RXR (NR concentration 90 nM, RXRa partner concentration 30 nM)
Method in brief: as §1

TCATATAGGTAAAAGGTGAAAGTAGGTGTGGTAA
PBM binding z-score [1]: 2.28
PBM binding z-score [2]: 2.13
PBM binding z-score [3]: 0.449
PBM binding z-score [4]: 2.3
PBM binding z-score [5]: 0.226
PBM binding z-score [6]: 5.4
PBM binding z-score [7]: 9.14
PBM binding z-score [8]: 8.72
PBM binding z-score [9]: 8.11
PBM binding z-score [10]: 9.43

TCTTGTACATCAACAGGAGGTTAAGAAAGATCGA
PBM binding z-score [1]: 0.517
PBM binding z-score [2]: 1.37
PBM binding z-score [3]: 0.452
PBM binding z-score [4]: 1.13
PBM binding z-score [5]: 0.442
PBM binding z-score [6]: 1.16
PBM binding z-score [7]: 0.195
PBM binding z-score [8]: 1.36
PBM binding z-score [9]: 3.01
PBM binding z-score [10]: 1.9

CTACCAATGTGAACAAGGTCGTTGATTACTATTC
PBM binding z-score [1]: 0.783
PBM binding z-score [2]: 1.15
PBM binding z-score [3]: 0.608
PBM binding z-score [4]: 1.83
PBM binding z-score [5]: 0.441
PBM binding z-score [6]: 1.51
PBM binding z-score [7]: 0.331
PBM binding z-score [8]: 0.322
PBM binding z-score [9]: 0.12
PBM binding z-score [10]: 0.449

CAAACTAGATCACGAAAGGTCAAAGTCGAATGAC
PBM binding z-score [1]: 5.13
PBM binding z-score [2]: 5.95
PBM binding z-score [3]: 5.88
PBM binding z-score [4]: 5.7
PBM binding z-score [5]: 2.42
PBM binding z-score [6]: 5.61
PBM binding z-score [7]: 4.16
PBM binding z-score [8]: 5.04
PBM binding z-score [9]: 2.26
PBM binding z-score [10]: 3.98

CGTCCAAGGTTAGAGAGGTCAGTGAATGCCGAGT
PBM binding z-score [1]: 2.67
PBM binding z-score [2]: 3.01
PBM binding z-score [3]: 1.94
PBM binding z-score [4]: 2.48
PBM binding z-score [5]: -0.312
PBM binding z-score [6]: 3.11
PBM binding z-score [7]: 0.589
PBM binding z-score [8]: 1.66
PBM binding z-score [9]: -0.029
PBM binding z-score [10]: 0.655

GCTTACGGGTCAAAGGCTATAGCATGAATAGAAT
PBM binding z-score [1]: 5.51
PBM binding z-score [2]: 3.89
PBM binding z-score [3]: 0.00427
PBM binding z-score [4]: 3.82
PBM binding z-score [5]: 0.0561
PBM binding z-score [6]: 6.01
PBM binding z-score [7]: 7.81
PBM binding z-score [8]: 6.86
PBM binding z-score [9]: 5.03
PBM binding z-score [10]: 6.55

ACTAGTTGGTCAGCTGACGTCACACACAATTCGG
PBM binding z-score [1]: 0.0857
PBM binding z-score [2]: 0.103
PBM binding z-score [3]: -0.224
PBM binding z-score [4]: 0.522
PBM binding z-score [5]: 0.287
PBM binding z-score [6]: 0.229
PBM binding z-score [7]: 0.969
PBM binding z-score [8]: -0.246
PBM binding z-score [9]: -0.0374
PBM binding z-score [10]: -0.0611

ACTCGGAGGACAAAGGTTAGAGCTACGCCAGTGA
PBM binding z-score [1]: 0.928
PBM binding z-score [2]: 1.08
PBM binding z-score [3]: 0.0666
PBM binding z-score [4]: 0.618
PBM binding z-score [5]: -0.716
PBM binding z-score [6]: 2.93
PBM binding z-score [7]: 4.75
PBM binding z-score [8]: 5.11
PBM binding z-score [9]: 3.29
PBM binding z-score [10]: 5.35

TCTCGGAGGACAAGAAAGGTCAGAGCTCGACATC
PBM binding z-score [1]: 2.65
PBM binding z-score [2]: 3.41
PBM binding z-score [3]: 2.12
PBM binding z-score [4]: 2.65
PBM binding z-score [5]: -0.275
PBM binding z-score [6]: 3.37
PBM binding z-score [7]: 0.803
PBM binding z-score [8]: 2.26
PBM binding z-score [9]: 2.52
PBM binding z-score [10]: 2.37

GCGACTGGGGCAAAGCAGGTTACCCTAAGGTTGG
PBM binding z-score [1]: 0.366
PBM binding z-score [2]: 0.0738
PBM binding z-score [3]: -0.555
PBM binding z-score [4]: 0.116
PBM binding z-score [5]: -0.841
PBM binding z-score [6]: 1.56
PBM binding z-score [7]: 1.08
PBM binding z-score [8]: 1.52
PBM binding z-score [9]: -0.381
PBM binding z-score [10]: 0.659

TAGCCTAGGACATTCAGGGGCCAGTATAGAAAGC
PBM binding z-score [1]: -0.499
PBM binding z-score [2]: -0.54
PBM binding z-score [3]: -0.456
PBM binding z-score [4]: -0.243
PBM binding z-score [5]: -0.646
PBM binding z-score [6]: -0.572
PBM binding z-score [7]: 0.256
PBM binding z-score [8]: -0.544
PBM binding z-score [9]: -0.505
PBM binding z-score [10]: -0.409

TGAATGAGGTTAAAGATCAGAGAACGTGGCGTCG
PBM binding z-score [1]: 3.2
PBM binding z-score [2]: 2.25
PBM binding z-score [3]: -0.274
PBM binding z-score [4]: 1.7
PBM binding z-score [5]: 0.104
PBM binding z-score [6]: 4.43
PBM binding z-score [7]: 6.08
PBM binding z-score [8]: 6.65
PBM binding z-score [9]: 5.22
PBM binding z-score [10]: 6.58

CCTAGTTGGTCAGGAGGTCACGCACCGGATATGA
PBM binding z-score [1]: 4.29
PBM binding z-score [2]: 4.22
PBM binding z-score [3]: 2.24
PBM binding z-score [4]: 3.81
PBM binding z-score [5]: 0.661
PBM binding z-score [6]: 4.65
PBM binding z-score [7]: 4.41
PBM binding z-score [8]: 4.64
PBM binding z-score [9]: 2.02
PBM binding z-score [10]: 3.5

TTACCAAGGAGAAGGTCGTTGATCCCTCTGTAGA
PBM binding z-score [1]: 1.21
PBM binding z-score [2]: 1.19
PBM binding z-score [3]: -0.0479
PBM binding z-score [4]: 0.995
PBM binding z-score [5]: -0.829
PBM binding z-score [6]: 1.18
PBM binding z-score [7]: 0.529
PBM binding z-score [8]: 2.23
PBM binding z-score [9]: 1.24
PBM binding z-score [10]: 1.77

CAAACTAGGTCACAGAGGTGAAAGTCCGTGCGTA
PBM binding z-score [1]: 5.7
PBM binding z-score [2]: 4.38
PBM binding z-score [3]: 0.932
PBM binding z-score [4]: 3.33
PBM binding z-score [5]: 0.56
PBM binding z-score [6]: 5.82
PBM binding z-score [7]: 9.16
PBM binding z-score [8]: 7.57
PBM binding z-score [9]: 5.73
PBM binding z-score [10]: 7.6

TAGCCTAGTTCATGGGCCAGTATACCACGCGAAC
PBM binding z-score [1]: 0.00503
PBM binding z-score [2]: 0.504
PBM binding z-score [3]: -0.133
PBM binding z-score [4]: 0.304
PBM binding z-score [5]: -0.689
PBM binding z-score [6]: 0.867
PBM binding z-score [7]: 0.6
PBM binding z-score [8]: 0.24
PBM binding z-score [9]: -0.416
PBM binding z-score [10]: 0.104

GCTTGTAGATCAAGGTTATGAAAGACTAAGCTAA
PBM binding z-score [1]: 0.138
PBM binding z-score [2]: 0.572
PBM binding z-score [3]: -0.505
PBM binding z-score [4]: 0.452
PBM binding z-score [5]: -0.591
PBM binding z-score [6]: 1.3
PBM binding z-score [7]: 0.656
PBM binding z-score [8]: 0.989
PBM binding z-score [9]: 0.21
PBM binding z-score [10]: 0.553

ACTCTGAGGACAAAGGTCAGAGCTACGCCAGTGA
PBM binding z-score [1]: 4.52
PBM binding z-score [2]: 4.08
PBM binding z-score [3]: 1.44
PBM binding z-score [4]: 3.34
PBM binding z-score [5]: 0.531
PBM binding z-score [6]: 4.76
PBM binding z-score [7]: 7.44
PBM binding z-score [8]: 7
PBM binding z-score [9]: 5.4
PBM binding z-score [10]: 6.74

TAGCCTAGGGCATGGGCCAGTATACCACGCGAAC
PBM binding z-score [1]: -0.362
PBM binding z-score [2]: -0.149
PBM binding z-score [3]: -0.378
PBM binding z-score [4]: -0.666
PBM binding z-score [5]: -1.19
PBM binding z-score [6]: -0.188
PBM binding z-score [7]: 0.658
PBM binding z-score [8]: 0.665
PBM binding z-score [9]: -0.115
PBM binding z-score [10]: 0.0783

ATCTCTAGGTAACCACGTTCAGTGAATGCCGAAC
PBM binding z-score [1]: -0.0584
PBM binding z-score [2]: -0.141
PBM binding z-score [3]: 0.335
PBM binding z-score [4]: -0.0295
PBM binding z-score [5]: 0.814
PBM binding z-score [6]: 0.308
PBM binding z-score [7]: 0.571
PBM binding z-score [8]: 0.503
PBM binding z-score [9]: 0.0771
PBM binding z-score [10]: 0.0954

TCTCGGAGGACACGAGGGTCAGAGCTTTCCAGAG
PBM binding z-score [1]: 0.856
PBM binding z-score [2]: 0.365
PBM binding z-score [3]: -0.438
PBM binding z-score [4]: 0.47
PBM binding z-score [5]: -1.32
PBM binding z-score [6]: 1.46
PBM binding z-score [7]: 0.145
PBM binding z-score [8]: 1.07
PBM binding z-score [9]: 1.75
PBM binding z-score [10]: 1.17

CCGACTGGGCCAAGGTTACCATAACGCACAGCCA
PBM binding z-score [1]: 0.00014
PBM binding z-score [2]: 0.358
PBM binding z-score [3]: -0.181
PBM binding z-score [4]: 0.279
PBM binding z-score [5]: -1.2
PBM binding z-score [6]: 1.01
PBM binding z-score [7]: 1.97
PBM binding z-score [8]: 2.37
PBM binding z-score [9]: 0.199
PBM binding z-score [10]: 1.39

TCTCGGAGGACACGTAGGTCAGAGCTTTCCAGAG
PBM binding z-score [1]: 0.6
PBM binding z-score [2]: 0.395
PBM binding z-score [3]: -0.0787
PBM binding z-score [4]: 0.22
PBM binding z-score [5]: -0.976
PBM binding z-score [6]: 1.09
PBM binding z-score [7]: 0.109
PBM binding z-score [8]: 1.13
PBM binding z-score [9]: 2.08
PBM binding z-score [10]: 1.61
